Measured values: PubChem BioAssay (NCATS)
Where “and” joins values, the source holds several entries; their conditions need not be identical. Identical values can stand only once. Results filed as inconclusive are left out. Calls of active or inactive are those of the source. Unless noted, the call rests on the fitted dose curve; in most records, active means well fitted curve in either direction with a large enough effect (not every such curve was filed as active); inconclusive means small, poorly fitted or top-dose-only effect, or another doubt; inactive means flat fitted curve, though single readings scatter.

Tests used:
[1] = Cell Viability - BJ (AID 421; calls by dose curve;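 further: potency means the concentration at half of the fitted maximal effect; cells exposed to compound for 40 hours at 37 °C before readout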); settings: BJ fibroblast viability, qHTS
Method in brief: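 Luminescent ATP signal (CellTiter-Glo, 20 min at room temperature) served as the read-out of viable BJ cells after 40 hours of compound treatment. Responses were scaled between DMSO and 100 uM tamoxifen, and AC50 values were obtained by Hill modeling.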

[2] = Cell Viability - Hek293 (AID 427;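 active means compounds whose dose-response curve shows a full or clear partial loss of cell viability, called from curve shape rather than a numeric limit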;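 further: potency means the concentration at half of the fitted maximal effect; cells exposed to compound for 40 hours at 37 °C before reading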); settings: qHTS
Method in brief: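 Luminescent ATP read-out (CellTiter-Glo, 20 min RT) after 40 hr compound exposure at 37 °C in complete medium. Signal normalized to DMSO (basal) and 100 uM tamoxifen (100% inhibition); concentration-response fitted with the standard Hill equation to give AC50.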

[3] = Cell Viability - HepG2 (AID 433; calls by dose curve;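 further: potency means the concentration at half of the fitted maximal effect; potency for ATP loss meaning cytotoxicity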); settings: qHTS
Method in brief: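 Read-out is luciferase-based quantitation of cellular ATP as a measure of viable HepG2 cells after 40 h treatment at 37 °C. Signal decrease is scaled between DMSO-only and 100 uM tamoxifen controls, with AC50 fitted by the Hill equation.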

[4] = Cell Viability - N2a (AID 540; active means well fitted curve in the direction sought with a large enough effect; an effect the other way counts as inactive or inconclusive;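 further: plate controls were DMSO alone for no effect and tamoxifen control for full effect; nearly all actives have a fitted effect of over 45% in size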); settings: N2a mouse neuroblastoma cell viability; series mostly up to 92.2 µM
Method in brief: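 N2a mouse neuroblastoma, 1500 cells/well, 5 hr settle; compound 40 hr, 37 °C; CellTiter-Glo 20 min RT; luminescence; Hill-fit AC50.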

[5] = Cell Viability - HUV-EC-C (AID 542; active means well fitted curve in the direction sought with a large enough effect; an effect the other way counts as inactive or inconclusive; further: on the % scale 0 is the no-effect control and ±100 the full control effect; nearly all actives have a fitted effect of over 35% in size); settings: HUV-EC-C endothelial cell viability, qHTS; series mostly up to 92.2 µM
Method in brief: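 Luminescent ATP read-out (CellTiter-Glo, 20 min room temperature) after 40 hr compound treatment of HUV-EC-C cells at 37 °C. Concentration-response data fitted with the standard Hill equation to give AC50; tamoxifen and doxorubicin served as positive controls.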

[6] = Cell Viability - H-4-II-E (AID 543; active means well fitted curve in the direction sought with a large enough effect; an effect the other way counts as inactive or inconclusive; further: on the % scale 0 is the no-effect control and ±100 the full control effect; nearly all actives have a fitted effect of over 35% in size); settings: H-4-II-E rat hepatoma viability; series mostly up to 92.2 µM
Method in brief: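 qHTS, rat hepatoma H-4-II-E, 1500 cells/well; 40 hr compound exposure, 37 °C; CellTiter-Glo ATP luminescence after 20 min RT; AC50 by standard Hill fit.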

[7] = Cell Viability - Renal Proximal Tubule (AID 545; active means well fitted curve in the direction sought with a large enough effect; an effect the other way counts as inactive or inconclusive;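 further: 0% = DMSO only and -100% = 100 µM tamoxifen; nearly all actives have a fitted effect of over 40% in size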); settings: renal proximal tubule cells viability, primary cells of rat origin; series mostly up to 91.7 µM
Method in brief: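 Luminescent ATP signal (CellTiter-Glo) served as the viability read-out after 40 hr compound exposure of freshly isolated rat proximal tubule cells at 37 °C. Concentration-dependent ATP loss was fitted with the Hill equation to give AC50.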

[8] = Cell Viability - Mesenchymal (AID 546; active means well fitted curve in the direction sought with a large enough effect; an effect the other way counts as inactive or inconclusive;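 further: cells exposed to compound for 40 hours before reading; 0% = DMSO only and -100% = 100 µM tamoxifen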); settings: mesenchymal cells viability, qHTS; series mostly up to 91.7 µM
Method in brief: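 Human renal mesenchymal cells (glomerulus-derived), 1000 cells/well, 5 hr 37 °C pre-incubation; compound 40 hr, 37 °C; CellTiter-Glo, 20 min RT; luminescence; AC50 via Hill equation.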

[9] = Cell Viability - Jurkat (AID 426;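 active means dose-dependent loss of cell ATP signal giving a full or clear fitted curve, ranked by lower potency value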;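 further: potency means the concentration at half of the fitted maximal effect; cells exposed to compound for 40 hours at 37 °C before ATP read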); settings: qHTS
Method in brief: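 Luminescent ATP read-out (CellTiter-Glo, 20 min at room temperature) after 40 hr compound exposure at 37 °C of Jurkat E6-1 cells, 5000/well. Decreased ATP taken as cytotoxicity; AC50 from standard Hill equation.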

[10] = Cell Viability - SK-N-SH (AID 435; calls by dose curve; further: potency means the concentration at half of the fitted maximal effect); settings: SK-N-SH neuroblastoma cell viability qHTS
Method in brief: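 Luminescent ATP signal served as the viability read-out after 40 hours of compound treatment of human neuroblastoma SK-N-SH cells. Concentration-response data, scaled between DMSO and 100 uM tamoxifen, gave AC50 values by standard Hill modeling.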

[11] = target: Mitogen-activated protein kinase 10 (Mus musculus) (UniProt Q61831); assay: JNK3 AlphaScreen Assay (AID 530); settings: JNK3 lysate, c-Jun phosphorylation; series mostly up to 25.6 µM;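 further: kinase came from lysate of stimulated human HepG2 cells; signal reports phosphorylation of biotinylated GST-cJun 1-79 at Ser73 with 10 µM ATP; on the % scale 0 is the no-effect control and ±100 the full control effect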
Method in brief: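 HepG2 lysate (IL-1b/TNFa pre-activated) + biotin-GST-cJun 1-79 + anti-pSer73 cJun; cpd titration, 15 min RT; ATP 10 uM start; Tris pH 7.6, MgCl2, DTT, vanadate; beads in EDTA buffer; AlphaScreen.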

[12] = Cell Viability - NIH 3T3 (AID 541; active means well fitted curve in the direction sought with a large enough effect; an effect the other way counts as inactive or inconclusive;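 further: plate controls were DMSO alone for no effect and tamoxifen positive control for full effect; nearly all actives have a fitted effect of over 25% in size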); settings: NIH 3T3 cell viability, qHTS; series mostly up to 92.2 µM
Method in brief: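 qHTS format; 40 hr compound exposure, 37 °C; CellTiter-Glo luminescence (cellular ATP) read-out after 20 min at RT. Decrease in ATP = cytotoxicity; AC50 from standard Hill fit.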

[13] = AP1 Signaling Pathway (AID 357); settings: ME-180 AP-1-bla reporter, EGF-induced, beta-lactamase ratio, 5 h; series mostly up to 17.2 µM; further: on the % scale 0 is the no-effect control and ±100 the full control effect
Method in brief: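 AP-1-bla ME-180 cells with beta-lactamase reporter under AP-1 response element, stimulated with EC50 EGF; compounds titrated, 5 hours at 37 degrees Celsius. CCF4 read at 460/530 nm ratio; positive and negative modulators judged by AC50.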

[14] = NFAT Signaling Pathway (AID 444); settings: Jurkat NFAT-bla M1, carbachol, beta-lactamase ratio, 5 h; at 17.2 µM (top of the series) unless noted;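 further: carbachol stimulus at about its EC50 of 1 µM final; on the % scale 0 is the no-effect control and ±100 the full control effect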
Method in brief: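 Jurkat cells with NFAT-driven β-lactamase reporter and co-expressed M1 receptor, stimulated with carbachol (final 1 uM, ~EC50), compound titration, 5 h at 37 °C. CCF4 loaded 1 h at RT; 460/530 nm ratio gave %activity and AC50.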

[15] = Stat Signaling Pathway (AID 446); settings: ME-180 (cervical carcinoma) SIE beta-lactamase reporter, IL-6 stimulated, 5 h; series mostly up to 17.2 µM;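 further: ME-180 cervical cancer cells given 40 pM IL-6 alongside compound; SIE-controlled beta-lactamase reporter measured as 460/530 nm FRET emission ratio; on the % scale 0 is the no-effect control and ±100 the full control effect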
Method in brief: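 Compound effects on IL-6-induced STAT reporter activity were measured in ME-180 cells. After overnight culture, cells were co-treated with 40 pM IL-6 for 5 hrs before beta-lactamase substrate loading at room temperature.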

[16] = target: 3',5'-cyclic-AMP phosphodiesterase 4B (Homo sapiens) (UniProt Q07343); assay: qHTS Assay for Inhibitors of PDE-IV (AID 607; active means well fitted activation curve with a large enough effect in the main read-out, with a control signal flat, not every such curve was filed as active; further: % of control where 0% means no effect); settings: HEK293 ACTOne CNG channel cells, membrane potential fluorescence; series mostly up to 22.9 µM
3',5'-cyclic-AMP phosphodiesterase 4B (Homo sapiens), sequence (Q07343 whole entry, looked up): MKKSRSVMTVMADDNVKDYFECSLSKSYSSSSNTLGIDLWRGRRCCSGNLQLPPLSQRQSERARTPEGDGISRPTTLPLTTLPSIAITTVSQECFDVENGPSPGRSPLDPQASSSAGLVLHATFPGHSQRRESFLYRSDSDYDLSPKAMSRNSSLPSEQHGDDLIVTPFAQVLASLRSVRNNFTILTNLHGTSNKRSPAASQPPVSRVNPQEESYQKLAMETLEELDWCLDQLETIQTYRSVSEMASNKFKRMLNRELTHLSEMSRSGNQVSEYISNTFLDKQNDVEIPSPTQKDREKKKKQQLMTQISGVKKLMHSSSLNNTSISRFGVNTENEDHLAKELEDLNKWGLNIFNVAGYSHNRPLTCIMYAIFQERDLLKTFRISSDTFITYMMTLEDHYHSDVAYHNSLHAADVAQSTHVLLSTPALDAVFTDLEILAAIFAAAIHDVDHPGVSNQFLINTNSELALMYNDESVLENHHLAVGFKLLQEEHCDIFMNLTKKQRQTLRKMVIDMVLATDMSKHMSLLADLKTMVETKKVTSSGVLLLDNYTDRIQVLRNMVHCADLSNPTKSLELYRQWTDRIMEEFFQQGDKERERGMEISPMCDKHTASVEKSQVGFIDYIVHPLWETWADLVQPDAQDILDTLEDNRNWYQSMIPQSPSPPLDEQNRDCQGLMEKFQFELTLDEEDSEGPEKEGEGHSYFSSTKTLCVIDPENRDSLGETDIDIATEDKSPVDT
Method in brief: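 ACTOne HEK293 cells carry a modified cAMP-gated CNG channel and express endogenous PDE4; plated 1000 cells/well, compounds up to 22.9 uM final. Membrane-potential dye fluorescence (ex 535/em 590) was read; parental cells received 10 uM forskolin + 100 uM RO 20-1724.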

[17] = target: Glucocorticoid receptor (Homo sapiens) (UniProt P04150); assay: GR-GFP Redistribution (AID 450;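 active means compounds whose dose series gives a full or clear partial fitted curve of increased nuclear translocation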; further: potency means the concentration at half of the fitted maximal effect); settings: U2OS GR-GFP nuclear translocation, laser cytometry, 2 h
Glucocorticoid receptor (Homo sapiens), sequence (P04150 whole entry, looked up, the tested form may be a part): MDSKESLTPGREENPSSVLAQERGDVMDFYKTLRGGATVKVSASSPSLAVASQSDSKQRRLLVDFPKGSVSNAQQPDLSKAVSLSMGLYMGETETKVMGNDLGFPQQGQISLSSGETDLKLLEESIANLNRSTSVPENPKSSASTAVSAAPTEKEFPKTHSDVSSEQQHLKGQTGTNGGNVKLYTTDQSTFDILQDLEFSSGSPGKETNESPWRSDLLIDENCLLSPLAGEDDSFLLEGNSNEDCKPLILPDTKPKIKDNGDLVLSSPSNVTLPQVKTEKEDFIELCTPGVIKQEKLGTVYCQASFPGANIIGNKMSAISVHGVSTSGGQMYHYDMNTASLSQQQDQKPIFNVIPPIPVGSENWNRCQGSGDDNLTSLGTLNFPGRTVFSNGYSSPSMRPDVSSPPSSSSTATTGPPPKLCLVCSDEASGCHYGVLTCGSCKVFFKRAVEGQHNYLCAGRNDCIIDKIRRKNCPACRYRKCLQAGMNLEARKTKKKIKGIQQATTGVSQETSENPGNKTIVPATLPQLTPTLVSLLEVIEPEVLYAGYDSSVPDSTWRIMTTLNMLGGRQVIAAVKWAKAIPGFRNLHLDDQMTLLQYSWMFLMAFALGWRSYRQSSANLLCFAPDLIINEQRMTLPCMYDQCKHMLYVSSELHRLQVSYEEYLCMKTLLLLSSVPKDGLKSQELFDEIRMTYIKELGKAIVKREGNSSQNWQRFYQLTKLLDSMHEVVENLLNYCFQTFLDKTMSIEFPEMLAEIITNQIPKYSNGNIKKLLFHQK

[18] = target: Glucocorticoid receptor (Homo sapiens) (UniProt P04150); assay: GR-EFC Redistribution (AID 451; calls by dose curve; further: potency means the concentration at half of the fitted maximal effect); settings: CHO-K1 GR-EFC translocation, beta-gal luminescence, 2 h
Method in brief: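 CHO-K1 cells expressing nuclear EA and GR-ED fragments of b-gal; compounds titrated up to 46 uM final, 2 h at 37 C. GR nuclear translocation read as complemented b-gal luminescence after 1 h RT detection.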

[19] = target: Cytochrome P450 1A2 (Homo sapiens) (UniProt P05177); assay: p450-cyp1a2 (AID 410; calls by dose curve;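 further: -100% = full effect of reference inhibitor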); settings: recombinant CYP1A2, luciferin-ME demethylation, luminescence; series mostly up to 25.6 µM
Cytochrome P450 1A2 (Homo sapiens), sequence (P05177 whole entry, looked up): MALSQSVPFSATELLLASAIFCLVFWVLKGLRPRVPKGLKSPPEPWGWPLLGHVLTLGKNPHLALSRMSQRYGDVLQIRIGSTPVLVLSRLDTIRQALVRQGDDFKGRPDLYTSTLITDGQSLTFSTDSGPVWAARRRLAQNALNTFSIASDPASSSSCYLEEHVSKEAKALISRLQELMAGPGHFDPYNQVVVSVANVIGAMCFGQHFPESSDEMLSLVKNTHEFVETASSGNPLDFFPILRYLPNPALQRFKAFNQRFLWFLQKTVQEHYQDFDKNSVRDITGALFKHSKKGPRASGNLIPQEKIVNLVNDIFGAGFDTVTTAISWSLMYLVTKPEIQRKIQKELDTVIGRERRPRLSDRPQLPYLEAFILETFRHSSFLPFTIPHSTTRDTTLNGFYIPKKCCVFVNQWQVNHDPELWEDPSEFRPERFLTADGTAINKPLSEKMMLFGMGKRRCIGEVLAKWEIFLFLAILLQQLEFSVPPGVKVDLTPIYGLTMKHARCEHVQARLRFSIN
Method in brief: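 20nM CYP1A2, 100uM Luciferin-ME (=Km), 100mM KPO4; cpd 10 min RT; +NADPH regen, 60 min RT; stop/detect 20 min; luminescence. Normalized to furafylline 57 uM = full inhibition.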

O=C1c2cccc(O)c2C(=O)c2c(O)cccc21
inactive: Potency [1] > 92 µM | Potency [2] > 92 µM | Potency [3] > 92 µM | outcome [4] | outcome [5] | outcome [6] | outcome [7] | outcome [8]

FC(F)(F)C(Cl)Br (stereo not given)
inactive: Potency [1] > 92 µM | Potency [9] > 92 µM | Potency [2] > 92 µM | Potency [3] > 92 µM | Potency [10] > 92 µM | outcome [11] | outcome [4] | outcome [12] | outcome [5] | outcome [6] | outcome [7] | outcome [8]

CCCCC1(COC(=O)CCC(=O)O)C(=O)N(c2ccccc2)N(c2ccccc2)C1=O
inactive: outcome [13] | activity change, negative = inhibition [14] 11.7% | outcome [15] | outcome [11] | outcome [16]

Cc1cc(=O)[nH]c(=S)[nH]1
inactive: Potency [1] > 92 µM | Potency [9] > 92 µM | Potency [2] > 92 µM | Potency [3] > 92 µM | Potency [10] > 92 µM | outcome [11] | outcome [4] | outcome [12] | outcome [5] | outcome [6] | outcome [7] | outcome [8]

NS(=O)(=O)c1cc2c(cc1C(F)(F)F)NCNS2(=O)=O
inactive: outcome [13] | activity change, negative = inhibition [14] -1.33% and 8.85% | outcome [15] | Potency [17] > 20.6 µM | Potency [18] > 20.6 µM | outcome [11] | outcome [16]

CC(C)(C)C(=O)OCOC(=O)[C@@H]1N2C(=O)[C@@H](NC(=O)[C@H](N)c3ccccc3)[C@H]2SC1(C)C
inactive: Potency [19] | outcome [15] | outcome [11] | outcome [16]

CC(=O)OCC(COC(C)=O)OC(C)=O
inactive: Potency [1] > 92 µM | Potency [9] > 92 µM | Potency [2] > 92 µM | Potency [3] > 92 µM | Potency [10] > 92 µM | outcome [11] | outcome [4] | outcome [12] | outcome [5] | outcome [6] | outcome [7] | outcome [8]

NC(N)=NCCN1CCCCCCC1
inactive: outcome [13] | activity change, negative = inhibition [14] -13.3% | outcome [15] | Potency [17] > 20.6 µM | Potency [18] > 20.6 µM | outcome [11] | outcome [16]

CCS(=O)(=O)CCn1c([N+](=O)[O-])cnc1C
inactive: outcome [13] | activity change, negative = inhibition [14] -9.1% and -28.6% | outcome [15] | outcome [11] | outcome [16]

CC(=O)Nc1ccccc1
inactive: Potency [1] > 92 µM | Potency [9] > 92 µM | Potency [2] > 92 µM | Potency [3] > 92 µM | Potency [10] > 92 µM | outcome [11] | outcome [4] | outcome [12] | outcome [5] | outcome [6] | outcome [7] | outcome [8]

CC(=O)Nc1ccc(C(=O)O)cc1
inactive: Potency [1] > 92 µM | Potency [9] > 92 µM | Potency [2] > 92 µM | Potency [3] > 92 µM | Potency [10] > 92 µM | outcome [11] | outcome [4] | outcome [12] | outcome [5] | outcome [6] | outcome [7] | outcome [8]

C=CCNC(N)=S
inactive: Potency [1] > 92 µM | Potency [9] > 92 µM | Potency [2] > 92 µM | Potency [3] > 92 µM | Potency [10] > 92 µM | outcome [11] | outcome [4] | outcome [12] | outcome [5] | outcome [6] | outcome [7] | outcome [8]

NC(=O)CC[C@@H](N)C(=O)O
inactive: outcome [13] | activity change, negative = inhibition [14] 0.712% [at 38 µM] | outcome [15] | Potency [17] > 46 µM | Potency [18] > 46 µM | outcome [11] | outcome [16]

CCN(CC)C(=O)c1cccc(C)c1
inactive: Potency [1] > 92 µM | Potency [9] > 92 µM | Potency [2] > 92 µM | Potency [3] > 92 µM | Potency [10] > 92 µM | outcome [11] | outcome [4] | outcome [5] | outcome [6] | outcome [7] | outcome [8]

COc1ccc(NS(=O)(=O)c2ccc(N)cc2)nn1
inactive: outcome [13] | activity change, negative = inhibition [14] -4.78% and 5.22% | outcome [15] | Potency [17] > 20.6 µM | Potency [18] > 20.6 µM | outcome [11] | outcome [16]

Cc1c(NC(=O)c2cccnc2)c(=O)n(-c2ccccc2)n1C
inactive: outcome [13] | activity change, negative = inhibition [14] -13.6% | outcome [15] | Potency [17] > 20.6 µM | Potency [18] > 20.6 µM | outcome [11] | outcome [16]
